Experimental data from PubChem BioAssay AID2438 (Vanderbilt High Throughput Screening Facility, 2010).
Potency and affinity values are given separately. Activity calls are given as the source filed them.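 How the source made its calls: active means dose curve whose fit quality R squared exceeds 0.5; inactive means the rest.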

Target: Muscarinic acetylcholine receptor M4 (Rattus norvegicus) (UniProt P08485)
Assay: potentiation of ACh calcium response at rM4 – cell-based, CHO-K1 rat M4/Gqi5, Fluo-4 calcium, ACh EC20, selectivity assay for M1 muscarinic PAM project, dose response (AID 2438)
Conditions: series mostly up to 30 µM

Muscarinic acetylcholine receptor M4 (Rattus norvegicus), sequence (P08485 whole entry, looked up): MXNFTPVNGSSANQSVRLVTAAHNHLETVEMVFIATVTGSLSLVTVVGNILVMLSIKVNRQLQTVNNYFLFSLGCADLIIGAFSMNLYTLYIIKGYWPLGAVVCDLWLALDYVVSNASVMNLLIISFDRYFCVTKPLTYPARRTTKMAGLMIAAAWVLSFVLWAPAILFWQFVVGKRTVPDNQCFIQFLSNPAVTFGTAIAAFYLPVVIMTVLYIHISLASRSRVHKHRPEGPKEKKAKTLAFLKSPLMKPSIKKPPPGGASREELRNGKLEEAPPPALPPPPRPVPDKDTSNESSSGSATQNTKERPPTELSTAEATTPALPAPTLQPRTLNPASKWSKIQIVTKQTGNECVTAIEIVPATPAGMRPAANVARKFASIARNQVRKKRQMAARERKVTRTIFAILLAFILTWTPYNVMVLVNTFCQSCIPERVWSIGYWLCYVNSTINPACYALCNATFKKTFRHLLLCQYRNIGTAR

outcome, inactive:
Cn1cc(-c2cc(F)c(CN3C(=O)C(=O)c4ccccc43)c(F)c2)cn1, O=C1C(=O)N(Cc2ccc(Oc3ccccc3)cc2)c2ccc(OC(F)(F)F)cc21, Cn1cc(-c2ccc(CN3C(=O)C(=O)c4ccccc43)c(F)c2)cn1, Cc1cc(NC(=O)CS(=O)(=O)c2cn(Cc3cc(Br)ccc3F)c3ccccc23)no1
